The values below come from PubChem BioAssay.

Active and inactive are the calls of the source. Unless noted, the rule behind the calls is not given here.

In test [1] the test system is Wnt5a (protein binding on small-molecule microarray). In words: small molecules binding Wnt5a protein – biophysical, small-molecule microarray, 635/667 nm fluorescence, primary screen (AID 1142).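 Note: fluorescence read at 667 nm with signal to noise per printed feature.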 To be noted: 635 nm fluorescence, higher = more signal.
The nature of test [2]: ATP-based viability of Huh7 replicon cells – cell-based, CellTiter-Glo luminescence, basal, 48 h, cytotoxicity control for HCV replication inhibitor project, primary screen (AID 1143).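 Note: Huh7 hepatoma cells carrying a hepatitis C replication reporter with no stimulus; test concentration not given here.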 The following applies: higher = more signal, called active from +8 up or from −8 down. For orientation: A replicon is a self-replicating genome or part of one, used to study replication in cells.

Test [3] can be described thus: Pseudomonas biofilm growth suppression – PAO1 strain, BacTiter-Glo luminescence, LB-PBS, primary screen (AID 1144). To be noted: P. aeruginosa PAO1 biofilm, 12 h, higher = more signal.
Test [4] can be described thus: basal CRE-LacZ reporter activity in PC12 – cell-based, unstimulated, primary screen (AID 1145). The following applies: no forskolin, luminescence, 4.5 h, higher = more signal, called active from +8 up or from −8 down.
The nature of test [5]: forskolin-driven CRE-LacZ activity in PC12 – cell-based, CRE-LacZ reporter, forskolin-stimulated, primary screen (AID 1146).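 Note: PC12 cells with 6xCRE LacZ reporter stimulated by forskolin 10 µM; beta-galactosidase reporter signal reflecting CREB driven transcription.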 To be noted: luminescence, 4.5 h, higher = more signal, called active from +8 up or from −8 down.
Test [6] deals with Streptavidin (Streptomyces avidinii) (UniProt P22629). In words: compounds binding control protein streptavidin – biophysical, small-molecule microarray, 635/667 nm fluorescence, artefact control for SMM compound annotation, primary screen (AID 1147).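 Note: signal reflects streptavidin binding to arrayed compounds as a control protein.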 The following applies: higher = more signal.
Test [7] in a line: probe aInhba binding on compound microarray – biochemical, small-molecule microarray, 635/667 nm fluorescence, primary screen (AID 1148).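 Note: score merges 667nm spot fluorescence with signal-to-noise for antibody binding to printed compounds.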 To be noted: higher = more signal.
The target of test [8] is Torsin-1A (Homo sapiens) (UniProt O14656). The test is described as follows: TOR1A wild-type binding on microarray – cell lysate, small-molecule microarray, lysate, 635/667 nm, primary screen (AID 1149). The following applies: COS7 hTOR1A-WT lysate, 635 nm fluorescence, higher = more signal.
The target is the same in test [9]. In words: torsin A mutant lysate binding on microarrays – cell lysate, small-molecule microarray, COS7 lysate, 635/667 nm fluorescence, primary screen (AID 1150).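 Note: score pools 667 nm emission and signal to noise measuring lysate protein binding.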 To be noted: COS7 hTOR1A mutant lysate, 635 nm fluorescence, higher = more signal.
Test [10] relates to Sonic hedgehog protein (Shh). In words: Sonic hedgehog microarray binding compounds – biochemical, small-molecule microarray, 635/667 nm fluorescence, primary screen (AID 1151).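 Note: Shh protein binding to compounds spotted on small-molecule microarray slides; score combines spot fluorescence intensity with signal-to-noise across triplicate slides.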 To be noted: 635 nm fluorescence, higher = more signal.
Test [11] can be described thus: optical density shifts of acrAB sulA E. coli – strain DRC41, OD650, 48 h, E. coli filamentation inducer project, primary screen (AID 1152).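 Note: E. coli MC1000 strain DRC41 lacking acrAB efflux pump and sulA.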 To be noted: higher = more signal, called active from +8 up or from −8 down.
The nature of test [12]: probe aLefty1 binding on compound microarray – biochemical, small-molecule microarray, 635/667 nm fluorescence, primary screen (AID 1153).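 Note: score merges spot fluorescence with signal-to-noise ratio from the scanned slide images.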 To be noted: higher = more signal.
A short description of test [13]: plasmodial surface anion channel blockers, osmotic lysis – cell-based, P. falciparum Indochina, OD700, 1 h, primary screen (AID 1154). To be noted: P. falciparum Indochina infected RBC osmotic lysis, higher = more signal, called active from +8 up or from −8 down.
The nature of test [14]: plasmodial surface anion channel blockers, osmotic lysis – cell-based, P. falciparum Indochina, OD700, 2 h, primary screen (AID 1155).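 Note: lysis reports solute entry through the parasite surface anion channel PSAC.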 To be noted: P. falciparum Indochina infected erythrocytes, higher = more signal, called active from +8 up or from −8 down.
A short description of test [15]: changes in parasitized red cell lysis, either direction – P. falciparum Indochina, OD700, 3 h, PSAC antagonist project, primary screen (AID 1156). To be noted: P. falciparum-infected erythrocytes, osmotic lysis, higher = more signal, called active from +8 up or from −8 down.
The nature of test [16]: plasmodial surface anion channel blockers, osmotic lysis – cell-based, P. falciparum Indochina, OD700, 18 h, primary screen (AID 1157). The following applies: P. falciparum Indochina infected erythrocytes, osmotic lysis OD700, 18 h; higher = more signal, called active from +8 up or from −8 down.
The nature of test [17]: S6 kinase pathway phospho-S6 level changes – cell-based, A549, cytoblot, luminescence, serum-stimulated, primary screen (AID 1158).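 Note: serum-stimulated A549 lung adenocarcinoma cells; signal is phosphorylated S6 detected by cytoblot immunostaining with HRP secondary.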 The following applies: 5 h, higher = more signal.
For test [18], the target named is NADPH oxidase 2 (Homo sapiens) (UniProt P04839). The test is described as follows: compounds shifting NOX2 Amplex Red fluorescence – cell-based, HEK293-NOX2, PMA-stimulated, NOX inhibitor project, primary screen (AID 1159). Note: test concentration not given here. To be noted: 45 min, higher = more signal, called active from +8 up or from −8 down.
For test [19], the target named is NADPH oxidase 4 (Homo sapiens) (UniProt Q9NPH5). In words: compounds shifting NOX4 Amplex Red fluorescence – cell-based, HEK293-NOX4, tetracycline-induced, NOX inhibitor project, primary screen (AID 1160). To be noted: HEK293-NOX4, Amplex Red H2O2 fluorescence, 45 min; higher = more signal, called active from +8 up or from −8 down.
The target in test [20] is NADPH oxidase 5 (Homo sapiens) (UniProt Q96PH1). The test is described as follows: compounds shifting NOX5 Amplex Red fluorescence – cell-based, HEK293-NOX5, NOX inhibitor project, primary screen (AID 1161). To be noted: HEK293-NOX5, ionomycin, 45 min, higher = more signal.
Sequence of NADPH oxidase 5 (Homo sapiens) (Q96PH1 whole entry, looked up): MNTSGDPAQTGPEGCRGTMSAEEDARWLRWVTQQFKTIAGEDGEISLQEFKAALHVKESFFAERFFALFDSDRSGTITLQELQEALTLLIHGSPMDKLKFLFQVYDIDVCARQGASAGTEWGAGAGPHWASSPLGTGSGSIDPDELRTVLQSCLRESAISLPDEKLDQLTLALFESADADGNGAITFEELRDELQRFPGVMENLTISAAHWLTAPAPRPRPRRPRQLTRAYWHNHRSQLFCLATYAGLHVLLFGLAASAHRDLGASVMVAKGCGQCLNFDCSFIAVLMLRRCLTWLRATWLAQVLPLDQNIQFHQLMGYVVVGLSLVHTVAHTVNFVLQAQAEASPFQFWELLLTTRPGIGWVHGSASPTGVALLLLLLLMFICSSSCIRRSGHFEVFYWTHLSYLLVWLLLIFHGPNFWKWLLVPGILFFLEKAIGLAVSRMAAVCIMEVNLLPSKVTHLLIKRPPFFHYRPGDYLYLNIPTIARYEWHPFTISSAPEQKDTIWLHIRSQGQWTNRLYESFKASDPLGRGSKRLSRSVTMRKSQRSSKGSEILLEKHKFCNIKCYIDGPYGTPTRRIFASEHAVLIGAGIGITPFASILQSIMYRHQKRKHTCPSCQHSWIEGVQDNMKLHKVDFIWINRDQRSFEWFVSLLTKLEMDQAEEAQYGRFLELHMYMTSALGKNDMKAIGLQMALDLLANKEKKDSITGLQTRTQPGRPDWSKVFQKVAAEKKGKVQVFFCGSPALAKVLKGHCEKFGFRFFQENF

Sequence of Streptavidin (Streptomyces avidinii) (P22629 whole entry, looked up): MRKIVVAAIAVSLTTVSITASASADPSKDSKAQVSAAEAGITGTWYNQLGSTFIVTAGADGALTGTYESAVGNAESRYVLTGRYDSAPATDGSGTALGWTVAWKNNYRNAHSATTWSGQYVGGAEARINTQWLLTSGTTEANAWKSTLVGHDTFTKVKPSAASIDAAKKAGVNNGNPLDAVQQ
Sequence of Torsin-1A (Homo sapiens) (O14656 whole entry, looked up): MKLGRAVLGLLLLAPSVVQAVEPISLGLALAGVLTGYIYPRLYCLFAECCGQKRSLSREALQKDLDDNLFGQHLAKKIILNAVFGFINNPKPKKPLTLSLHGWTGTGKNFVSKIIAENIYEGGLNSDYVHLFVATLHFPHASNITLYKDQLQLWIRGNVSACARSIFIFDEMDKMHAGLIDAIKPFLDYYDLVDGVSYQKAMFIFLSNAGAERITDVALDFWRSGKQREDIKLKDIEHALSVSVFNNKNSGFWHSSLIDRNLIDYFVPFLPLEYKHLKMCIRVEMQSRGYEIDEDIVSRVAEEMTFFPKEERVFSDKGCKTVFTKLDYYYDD
Sequence of NADPH oxidase 4 (Homo sapiens) (Q9NPH5 whole entry, looked up): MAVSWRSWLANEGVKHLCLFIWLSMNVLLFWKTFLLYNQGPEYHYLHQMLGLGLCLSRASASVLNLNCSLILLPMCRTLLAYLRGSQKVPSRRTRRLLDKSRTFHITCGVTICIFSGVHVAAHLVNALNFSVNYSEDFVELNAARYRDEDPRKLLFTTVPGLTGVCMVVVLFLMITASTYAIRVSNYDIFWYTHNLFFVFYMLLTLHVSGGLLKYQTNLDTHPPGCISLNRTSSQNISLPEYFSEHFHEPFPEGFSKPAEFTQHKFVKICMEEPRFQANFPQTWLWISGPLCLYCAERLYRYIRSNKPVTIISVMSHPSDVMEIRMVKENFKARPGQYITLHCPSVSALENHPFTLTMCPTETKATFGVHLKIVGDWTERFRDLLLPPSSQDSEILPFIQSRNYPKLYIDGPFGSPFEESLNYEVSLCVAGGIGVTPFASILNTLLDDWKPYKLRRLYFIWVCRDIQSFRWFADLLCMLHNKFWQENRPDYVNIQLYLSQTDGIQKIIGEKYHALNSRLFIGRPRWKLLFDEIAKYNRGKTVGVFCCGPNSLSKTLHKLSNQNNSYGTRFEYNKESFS
Sequence of NADPH oxidase 2 (Homo sapiens) (P04839 whole entry, looked up): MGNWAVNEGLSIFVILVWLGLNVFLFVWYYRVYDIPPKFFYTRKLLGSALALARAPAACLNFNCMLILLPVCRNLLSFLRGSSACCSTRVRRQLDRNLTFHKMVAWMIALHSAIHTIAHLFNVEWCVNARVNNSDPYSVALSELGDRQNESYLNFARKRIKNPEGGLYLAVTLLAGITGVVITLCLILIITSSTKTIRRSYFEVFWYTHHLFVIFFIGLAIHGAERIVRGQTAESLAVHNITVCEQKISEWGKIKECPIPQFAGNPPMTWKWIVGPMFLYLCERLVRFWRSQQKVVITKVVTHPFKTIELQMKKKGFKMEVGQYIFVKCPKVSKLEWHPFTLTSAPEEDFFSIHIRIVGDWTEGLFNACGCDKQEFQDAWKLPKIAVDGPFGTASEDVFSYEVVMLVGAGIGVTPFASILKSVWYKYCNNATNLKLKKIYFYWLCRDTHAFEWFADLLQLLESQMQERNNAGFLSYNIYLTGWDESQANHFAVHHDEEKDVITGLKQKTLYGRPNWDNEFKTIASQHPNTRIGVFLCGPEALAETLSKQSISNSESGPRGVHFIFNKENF

`COC(=O)[C@@]1(Cc2ccccc2)[C@H]2c3cc(C(=O)N4CCCC4)n(CCN4CNCC4=O)c3C[C@H]2CN1C(=O)c1ccccc1`: the composite z-score was -0.042 in test [1]; 2.04 in test [6]; 0.202 in test [7]; -0.0625 with Torsin-1A (Homo sapiens) [8]; 1.02 with Torsin-1A (Homo sapiens) [9]; -0.535 in test [10]. Besides, the composite z-score in [12] was determined as 0.0176. Moreover, the z-score in test [2] was -0.119 (inactive); in [3], 0.351 (inactive); in test [4] it was -0.182 (inactive); in [5], -0.768 (inactive); in test [11], -1.1 (inactive); in test [13], -0.469 (inactive). In addition, the z-score in test [14] is -1.05 (inactive); in [15], 0.423 (inactive); in [16], -1.63 (inactive); in test [17] it was 0.212; in test [18] it was 0.122 (inactive); in test [19], 1.61 (inactive). Further, in test [20], the z-score is 0.595.

As to `NC(=O)NCC#Cc1ccc2c(c1)[C@]1(C(=O)N2)[C@H](C(N)=O)[C@H]2C(=O)O[C@H](c3ccccc3)[C@H](c3ccccc3)N2[C@@H]1c1ccccc1OCCO`, the composite z-score in test [1] was found to be 0.0902; in test [6], 0.28; in test [7], 0.0091; in the test with Torsin-1A (Homo sapiens) [8], 0.247; with Torsin-1A (Homo sapiens) [9] it was 0.396; in [10] it was 1.18. The composite z-score in test [12] was 0.199. Also, the z-score is 0.463 (inactive) in [2]; -0.258 (inactive) in [3]; 0.918 (inactive) in [4]; -0.447 (inactive) in test [5]; -0.925 (inactive) in test [11]; 2.15 (inactive) in [13]. In addition, the z-score in test [14] was 0.0353 (inactive); in test [15] it was -3.88 (inactive); in [16], -0.146 (inactive); in test [17] it was -0.128; in test [18] it was 2.1 (inactive); in [19], 1 (inactive). In addition, the z-score in [20] is 0.53.

As to `CC(=O)NCCCC[C@@H]1NC(=O)[C@H]2C[C@@H](C(=O)NCCCCCCN(C)C)[C@@H](c3cccc(OCCO)c3)N2C1=O`, the composite z-score amounted to 0.906 in test [1]; 0.369 in test [6]; 0.222 in test [7]; 1.37 with Torsin-1A (Homo sapiens) [8]; 1.88 with Torsin-1A (Homo sapiens) [9]; 2.22 in test [10]. The same compound registered a composite z-score in test [12] of 0.257. Also, the z-score in test [2] was -0.102 (inactive); in test [3], -0.542 (inactive); in [4] it was 0.0084 (inactive); in test [5], 0.172 (inactive); in test [11], -0.179 (inactive); in [13], 2.81 (inactive). Further, the z-score in test [14] was 0.461 (inactive); in test [15], 1.25 (inactive); in test [16] it was 0.376 (inactive); in test [17] it was 0.317; in [18], 0.779 (inactive); in test [19] it was 0.301 (inactive). For the same compound, the z-score in test [20] came to 1.44.

For the compound `O=C(NCc1ccccc1)[C@@]1(Cc2ccccc2)COC(c2ccc(OCCCO)cc2)=N1`, the composite z-score is 0.369 in [1]; 0.191 in test [6]; -0.0087 in test [7]; -0.0265 with Torsin-1A (Homo sapiens) [8]; 0.737 with Torsin-1A (Homo sapiens) [9]; -0.587 in test [10]. In addition, the composite z-score in test [12] is 0.205. Moreover, the z-score in [2] is -4.7 (inactive); in test [3], -0.607 (inactive); in test [4] it was -0.0157 (inactive); in [5], -1.27 (inactive); in test [11] it was -0.65 (inactive); in test [13], 29.5 (active). Moreover, the z-score was 21.2 (active) in [14]; 3.61 (inactive) in test [15]; 3.89 (inactive) in test [16]; 0.366 in test [17]; -3.55 (inactive) in test [18]; -0.556 (inactive) in [19]. In addition, the z-score in [20] was -2.81.
